# Test results reported in PubChem BioAssay AID504834 (National Center for Advancing Translational Sciences (NCATS), 2011).
# Screen size: about 320,000 compounds; about 22,000 (6.9%) were called active. Inconclusive results (about 27%) are left out. Calls follow the shape of the dose curve; as a rule, active = well fitted inhibition curve with a large enough effect; inconclusive = small, poorly fitted or top-dose-only effect, or another doubt; inactive = no such curve, though single readings can be large or run the other way. Shown is part of a subset that was picked to be rich in actives. Entries that show only a call come without a potency.
# Assay: Primary qHTS for delayed death inhibitors of the malarial parasite plastid, 96 hour incubation
# Settings: P. falciparum luciferase reporter growth; series mostly up to 28.7 µM
# Procedure, shortened: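 Readout is luminescence from an integrated firefly luciferase in P. falciparum. Red cells, 2% hematocrit and 0.05% parasitemia final, were cultured with compound through two parasite generations (96 hours) at 37 C, 5% CO2.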
# Potency is read from the fitted curve at half-maximal effect.
Compound,Potency,"activity change, negative = inhibition"
CCCOc1cccc(C(=O)Nc2ccccc2C(=O)N2CCN(C)CC2)c1,inactive,–
CCN(CC(=O)Nc1ccccc1C(F)(F)F)C(=O)CSCc1c(C)noc1C,inactive,–
O=C1CCCCN1CCCC(=O)N1CCCC(Nc2ccc(F)cc2)C1 (stereo not drawn),inactive,–
O=C(O)C(NS(=O)(=O)c1cccc2nsnc12)c1ccccc1 (stereo not drawn),inactive,–
O=C(NCCC1=CCCCC1)c1ccc(-n2cncn2)cc1,inactive,–
CN1CCC(=O)N([C@H](CO)Cc2ccccc2)CC1,inactive,–
Cn1c(CO)cnc1SCc1ccccc1,inactive,–
Cc1ccc(S(=O)(=O)N(C)CC(=O)NCCc2c[nH]c3ccccc23)cc1,inactive,–
NS(=O)(=O)c1ccc2nc(NC(=O)C3=COCCO3)sc2c1,inactive,–
O=C(CSc1ccc(-c2ccc(Br)cc2)nn1)NCC1CCCO1 (stereo not drawn),inactive,–
CCOc1ccc(S(=O)(=O)NCCSc2ccccc2)cc1,inactive,–
O=C(Cn1nnc(-c2ccccc2)n1)NC(=O)NC1CCCC1,inactive,–
Cc1ccc(S(=O)(=O)NC(=O)Nc2nc(-c3ccc(F)c(F)c3)cs2)cc1,inactive,–
O=C(CN1CCN(S(=O)(=O)c2cccc(Cl)c2)CC1)N1CCCCC1,inactive,–
O=C(NC1CCN(Cc2ccccc2)CC1)c1ccccc1F,–,202% [at 5.75 µM] (inactive)
CCOc1ccc(NS(=O)(=O)c2ccc(C(=O)NCC(c3ccccc3OC)N3CCCC3)cc2)cc1 (stereo not drawn),14.7 µM (active),–
O=C(c1cccc(-n2cccc2)c1)N1CCN(S(=O)(=O)c2ccc(F)cc2)CC1,inactive,–
O=C1CN(C(=O)CN2C(=O)NC3(CCCCC3)C2=O)c2ccccc2N1,14.7 µM (active),–
Oc1cc2c(cc1CN1CCN(c3ccccc3)CC1)OCO2,inactive,–
NC(N)=N/N=C/c1ccc(Cl)c([N+](=O)[O-])c1,11.7 µM (active),–
COc1cccc(NC(=O)CN(C)C(=O)c2cc(C3CC3)nn2-c2ccccc2)c1,inactive,–
O=[N+]([O-])c1cc(S(=O)(=O)CCCN2CCOCC2)ccc1F,10.4 µM (active),–
O=C(NC(Cc1ccccc1)C(=O)O)/C(=C\c1ccccc1)NC(=O)c1ccco1 (stereo not drawn),inactive,–
CC(=O)N1c2ccc(S(=O)(=O)N3CCCC(C(=O)Nc4cccc(F)c4)C3)cc2CC1C (stereo not drawn),11.7 µM (active),–
COc1ccc(C(=O)NCCSc2ccccc2C)cc1,3.29 µM (active),–
O=C(c1ccc(-n2cnnn2)cc1)N1CCN(C(c2ccccc2)c2ccccc2)CC1,4.65 µM (active),–

Compound,Potency,"activity change, negative = inhibition"
N#CCCN1CCN(S(=O)(=O)c2ccc(S(=O)(=O)NC3CC3)cc2)CC1,inactive,–
O=C(c1cccs1)N1CCN(C(=O)N2CCOCC2)CC1,inactive,–
O=C(CCC(=O)N/N=C/c1ccc(Br)o1)N/N=C/c1ccc(Br)o1,inactive,–
CCOc1ccc(NC(=O)CC(Cc2ccc(Cl)cc2)C(=O)O)cc1 (stereo not drawn),inactive,–
Cc1cc(C)c2c(-n3cccc3)c(C(=O)NNS(=O)(=O)c3ccc(F)cc3)sc2n1,inactive,–
COc1cc([N+](=O)[O-])cc([N+](=O)[O-])c1NC(=O)N1CCOCC1,inactive,–
O=C(O)C1=C[C@H](c2cccs2)C[C@H](OCCCCO)O1,inactive,–
COc1ccc(/C=C(\C#N)C(=O)OCC(=O)N(C)C2CCS(=O)(=O)C2)cc1 (stereo not drawn),inactive,–
CC1CCN(CCC(=O)Nc2ccccc2)CC1,inactive,–
Cc1sc2nc(CSCC(=O)NC3CCCCC3)[nH]c(=O)c2c1C,inactive,–
CCOc1ccc(NC(=O)N(CC(C)C)CC(C)C)cc1,inactive,–
CC1C(=O)NC(=O)C1c1ccccc1 (stereo not drawn),inactive,–
CCOC(=O)C1=C(CN2CCc3ccccc32)NC(=O)NC1c1cccc([N+](=O)[O-])c1 (stereo not drawn),8.28 µM (active),–
CCOCN(C(=O)Cn1c(C(C)O)nc2ccccc21)c1c(C)cccc1CC (stereo not drawn),8.28 µM (active),–
CC(C)CN(CC(C)C)C(=O)CN1c2cccc3cccc(c23)S1(=O)=O,inactive,–
C=CCSc1nc2c(c(=O)[nH]c(=O)n2C)n1Cc1ccccc1,inactive,–
CCn1cc(CN2CCC(n3nccc3NC(=O)CCCc3ccccc3)CC2)c(C)n1,inactive,–
COc1cc(CN2CCCC(C(=O)c3ccc(SC)cc3)C2)cc(Cl)c1O (stereo not drawn),inactive,–
O=C(Cn1nc([N+](=O)[O-])nc1Br)NC1CCCCC1,inactive,–
O=S(=O)([N-]c1nc2ccccc2nc1-[n+]1ccc(Cc2ccccc2)cc1)c1ccc(Br)s1,13.1 µM (active),–
COc1ccc(NS(=O)(=O)c2ccc(F)cc2F)cn1,inactive,–
C=C(C)Cn1c(N2CCCC2)nc2c1c(=O)[nH]c(=O)n2C,inactive,–
CC(C)(O)c1ccccc1CC[C@H](SCC1(CC(=O)O)CC1)c1cccc(/C=C/c2ccc3ccc(Cl)cc3n2)c1,inactive,–
Cc1nc([N+](=O)[O-])c(NCCCO)n1Cc1ccccc1,inactive,–
CC(C)Oc1cccc(C(=O)C2CCCN(C3CCOCC3)C2)c1 (stereo not drawn),inactive,–
Cc1ccc(S(=O)(=O)NCCC(=O)Nc2ccc(C)c(Cl)c2)cc1C,inactive,–

Compound,Potency,"activity change, negative = inhibition"
COc1ccc(C(=O)/C=C/c2cccnc2)c(OC)c1,inactive,–
COc1ccc(NS(=O)(=O)c2ccc(N3CCOCC3)c(NC(=O)c3ccccc3Br)c2)cc1,9.28 µM (active),–
Cc1ccc(S(=O)(=O)NC(=O)COc2ccccc2C)cc1,inactive,–
Cc1ccc(S(=O)(=O)N(CC(O)CN2C(=O)NC(C)(C)C2=O)c2cccc([N+](=O)[O-])c2)cc1 (stereo not drawn),inactive,–
O=C(Nc1ccccc1F)c1ccc(S(=O)(=O)N2CCCCCC2)cc1,inactive,–
COc1cc(NC(=S)N2CCCC(C)C2)cc(OC)c1OC (stereo not drawn),10.4 µM (active),–
CC(=O)c1ccc(NC(=O)C2CCCN2S(=O)(=O)c2cccs2)cc1 (stereo not drawn),inactive,–
Cc1cc2ncn(CCCCOc3ccccc3)c2cc1C,14.7 µM (active),–
CC(C(=O)N1CCN(c2ccccc2F)CC1)c1ccc([N+](=O)[O-])cc1 (stereo not drawn),9.28 µM (active),–
Cc1nc(N)[nH]c(=O)c1Oc1cccc(C(F)(F)F)c1,inactive,–
Cc1cc(=O)n2nc(N3CCCC(C(=O)N4CCN(C)CC4)C3)sc2n1 (stereo not drawn),inactive,–
Cc1cc(C)c(-c2csc(NC(=O)CCCc3nc4ccccc4c(=O)[nH]3)n2)c(C)c1,0.329 µM (active),–
Cc1ccc(Cl)c(OCC(=O)N(C)CC(=O)Nc2ccc(N3CCOCC3)cc2)c1,inactive,–
CN1C(=O)C2(OCCCO2)c2cc(Cl)ccc21,inactive,–
O=C(Cc1ccccc1Cl)N1CCOCC1,inactive,–
O=C(COC(=O)c1ccc[nH]c1=O)Nc1ccc2c(c1)OC(F)(F)O2,inactive,–
CN(CC(=O)NC(=O)Nc1ccccc1F)Cc1ccccc1,inactive,–
CCCOC(=O)CC1C(=O)NCCN1Cc1ccc(F)cc1 (stereo not drawn),inactive,–
CCOc1ccc(CCNC(=O)COC(=O)C2CCN(c3ccc(C(F)(F)F)cn3)CC2)cc1OCC,inactive,–
Cc1ccccc1Cn1c2ccccc2c2cnn(CC(=O)NCc3ccco3)c(=O)c21,inactive,–
Cc1ccc(Sc2cc(C(=O)c3ccccc3C(=O)O)ccc2[N+](=O)[O-])cc1,inactive,–
Cc1c(CN2CCC(n3nccc3NC(=O)CCc3ccccc3)CC2)cnn1C,inactive,–
Cc1nc2nc(SCC(=O)NCc3ccco3)nn2c(C)c1Cc1ccccc1,10.4 µM (active),–
CCOC(=O)c1ccccc1NS(=O)(=O)c1c(C)nc2sccn2c1=O,14.7 µM (active),–
CCOC(=O)N1CCC(NC(=O)CCc2ccccc2)CC1,inactive,–
CC(C)C[C@H](CO)Nc1nc(N(C)c2cccc(Cl)c2)c2ncn(C(C)C)c2n1,13.1 µM (active),–

Compound,Potency,"activity change, negative = inhibition"
CC1CN(C(=S)Nc2cccc(F)c2)CC(C)O1 (stereo not drawn),inactive,–
Cn1c(=O)[nH]c(=O)c2c1nc(Br)n2CCCCSc1nc2ccccc2o1,inactive,–
COc1ccc(OC)c(CN2CCN(C(=O)CNC(=O)c3cc(C)cc(C)c3)CC2)c1,inactive,–
O=C(O)c1ccc(OCC2CCCO2)cc1 (stereo not drawn),inactive,–
COc1cc(Cn2c(N)c(C(=O)NCc3ccco3)c3nc4ccccc4nc32)cc(OC)c1OC,1.65 µM (active),–
CC1CCCCC12NC(=O)N(CC(=O)Nc1ccc(S(=O)(=O)Nc3ncccn3)cc1)C2=O (stereo not drawn),inactive,–
NS(=O)(=O)c1ccc(NC(=S)N2CCCC2)cc1,inactive,–
Cc1ccc(/C=C/C(=O)OCC(=O)NCc2ccc(Cl)cc2)o1,inactive,–
CN(C)CCCSc1ccccc1NC(=O)/C=C/c1ccccc1,12 µM (active),–
COc1cccc(CNS(=O)(=O)c2cc3c(cc2C)n(C)c(=O)c(=O)n3C)c1,inactive,–
CCCCN(C(=O)C(CCSC)N1C(=O)c2ccccc2C1=O)c1c(N)n(CCC)c(=O)[nH]c1=O (stereo not drawn),inactive,–
COc1cc(C(=S)N2CCOCC2)ccc1O,inactive,–
CCOc1cc(/C=C/c2nc3ccccc3c(=O)[nH]2)cc(Br)c1OC,inactive,–
O=S(=O)(Nc1cccc(-n2cnnn2)c1)c1cnc(Cl)c(Cl)c1,inactive,–
O=C(CSc1ncnc2c1oc1ccccc12)NC1CCCC1,inactive,–
CCOc1ncccc1C(=O)OCC(=O)c1c[nH]c2ccccc12,inactive,–
O=C(CNC(=O)c1ccc2ccccc2c1)Nc1ncccc1O,inactive,–
CCOc1ccc2c(c1)C(c1ccc(C)cc1)=NNC(c1ccc(C)cc1)=N2,inactive,–
CCc1ccnc(NC(=O)Nc2ccc(OCc3ccccc3)cc2)c1,inactive,–
CCc1ccc(OCC(=O)N(Cc2ccccc2)C2CCS(=O)(=O)C2)cc1 (stereo not drawn),inactive,–
CCc1c(C)nc2cc(C)[nH]n2c1=O,3.7 µM (active),–
N#Cc1ccccc1S(=O)(=O)N1CCN(Cc2c(O)ccc3ccccc23)CC1,inactive,–
CCC(=O)NCc1cc(-c2nn(C)c(=O)c3ccccc23)ccc1OC,inactive,–
Cc1ccc2[nH]c(=O)c(CN(CCCN(C)C)C(=O)Nc3cccc(Cl)c3)cc2c1,2.94 µM (active),–
COc1cc(NC(=O)CCNC(=O)Cn2ccc3ccccc3c2=O)cc(OC)c1OC,inactive,–
